The text below walks through data of PubChem BioAssay AID1347430 (National Center for Advancing Translational Sciences (NCATS), 2020).

Hit rate of the full screen: of about 91,000 compounds, about 130 (0.14%) were called active. Roughly 3% stayed inconclusive and do not appear here. For the sample, actives were picked, then their nearest neighbours and some compounds at random. A number with no mark means an inactive call. Calls come from the whole dose curve; as a rule, active = well fitted inhibition curve with a large enough effect; inconclusive = small, poorly fitted or top-dose-only effect; inactive = flat fitted curve, though single readings scatter.
% is set by controls: 0 for no effect and ±100 for the full control effect; potency is the fitted concentration of half-maximal effect.

The test system of this test is Uracil-DNA glycosylase. The test can be described thus: Primary qHTS assay for inhibitors of Activation Induced Cytidine Deaminase (AID): UDG Counterscreen signal. Note: nearly all actives have a fitted effect of over 65% in size. The conditions noted are these: FRET deamination/UDG coupled assay, UDG read, 4 h; series mostly up to 115 µM; activity change, negative = inhibition: at the top concentration. An excerpt:
Assay Provider (PI) Patricia Gearhart Ph.D.
National Institute on Aging
National Institute of Health (NIH), Bethesda, MD
Assay Provider (PI) Rahul Kohli Ph.D.
Perelman School of Medicine
University of Pennsylvania, Philadelphia, PA
Activation-Induced Deaminase (AID) is a cytosine deaminase which converts cytosine into uracil within stretches of ssDNA. The presence of uracil in DNA initiates a cascade of mutagenic DNA repair to introduce point mutations and DNA double strand breaks. Specific targeting of AID to the immunoglobulin heavy chain loci (Igh) promotes mutagenesis in the antibody variable region for somatic hypermutation (SHM) or switch regions leading to class switch recombination (CSR). However, AID also plays a role in accumulating unnecessary mutations across the genome. Mis-targeting of AID results in the initiation of tumor development and leads to greater drug resistance among cancer cells when continually expressed. To identify an AID inhibitor, a small molecule library will be screened in collaboration with NCATS core facility at NIH. To confirm biological function, inhibitors will be examined in an in vitro murine B-cell activation assay and subsequent secondary validation screens. Top molecules will be further screened to identify inhibitory efficacy against a wild type primary splenocytes assay. Using these approaches, we hope to identify a small molecule with great efficacy and low toxicity for use as a molecular probe to further characterize AID's intricacies, or even as a therapeutic.
A FRET based analysis of cytosine deamination, was developed to identify potential inhibitors of AID catalytic activity. This screen has two signal output, Read 1 evaluates the AID inhibition response. The second readout (Read 2) evaluates UDG response and is uses as a counterscreen to exclude false positive inhibitors. Inhibition in AID and inactivity in the UDG signal is the desired outcome for this assay.
SEQUENCE No. (e.g., 1, 2, 3, etc.); […] (e.g., Cells, Incubation, Reagent, etc.); VALUE; DESCRIPTION
1a; Reagent; 3 uL; [4/3x] 1 uM AID/2.67 U/mL UDG
1b; Reagent; 3 uL; 2 U/mL UDG
1c; Reagent; 3 uL; 1 uM AID
2a; Compound; 46 nL; Follow-up plates (0.64 uM - 10 mM)
2b; Control; 46 nL; ATA ([…] - 10 mM)
3; Time; 10 min; incubation at room temperature
5; Time; 4 hr; incubation at room temperature
6; Reagent; 4 uL; [2x] 250 mM NaOH
7; Time; 15 sec; centrifuge at 1000 rpm
8; Time; 30 min; incubation at room temperature
9a; Detection; fluorescence (Read 1: AID); EnVision (PerkinElmer) plate reader, 540 excitation and 590 emission filters
9b; Detection; fluorescence (Read 2: UDG); EnVision (PerkinElmer) plate reader, 560 excitation and 665 emission filters
NOTES (numbers refer to sequence above)
1a; Reagents were dispensed in a medium-binding black solid-bottom Greiner plates (789176F) using a BioRptr liquid dispenser. Dispense 3 uL of [4/3x] 1 uM AID (provided by Kohli lab) and [4/3x] 2 U/mL UDG (NEB M0280L) into columns 1, 2, 5 to 48.
1b; Dispense 3 uL of [4/3x] 2 U/mL UDG into column 3.
1c; Dispense 3 uL of [4/3x] 1 uM AID into column 4.
2a; Compound (7-points [uM] (0.64; 3.2; 16; 80; 400; 2,000; 10,000; 20,000) double pin-transferred (Dip Factor = 2) using the Kalypsys (Wako USA) pintool equipped with a 1536 pinhead for a final concentration range of 7.32 nM - 114 uM.
2b; 10 mM Aurintricarboxylic Acid (Sigma A1895) (ATA, 8-point, n = 2, 1:2.5 dilution in column 2) double pin-transferred (Dip Factor = 2) using the Kalypsys (Wako USA) pintool equipped with a 1536 pinhead for a [final] range of 186 nM - 114 uM.
3; Room temperature incubation.
4; Dispense 1 uL of substrate mixture from the Kohli lab [4x] […] DJC20 and [4x] 250 nM DJC23 into columns 1 to 48 .
5; Room temperature incubation.
6; Dispense 4 uL of substrate mixture [2x] 250 mM NaOH into columns 1 to 48.
7; Centrifugation step to remove bubbles.
8; Room temperature incubation
9a; Fluorescence signal (column label AID) was read using the EnVision plate reader. […]
For orientation: qHTS replaces the single test concentration by a dilution series.
As to `Ic1nc[nH]c1I`, the “activity change, negative = inhibition” value was 10.9%.

Take `C=CCNC(=O)NC(=O)CN(C)Cc1ccc(-c2ccc(Br)cc2)o1`: the “activity change, negative = inhibition” value is 2%.

For the molecule `COCCNC(=S)NNC(=O)Cc1ccc(OC)c(OC)c1`, the “activity change, negative = inhibition” value is -11.8%.

With `COc1ccccc1C(=O)Nc1ccc(O)c(-c2nc3ccccc3o2)c1`, the “activity change, negative = inhibition” value was 0%.

Take `CC1(C)Cc2c(sc(NC(=O)C(N)=O)c2C#N)CO1`: the “activity change, negative = inhibition” value is 5.12%.

Consider `COc1ccc2c(CCNC(=O)CCNc3nc(Cl)nc4nc[nH]c34)c[nH]c2c1`, for which the “activity change, negative = inhibition” value was 0%.

On to `O=C(O)c1cccnc1SC(F)(F)F`, for which the “activity change, negative = inhibition” value was 5.69%.

Take `CCCC/C=N/NC(=O)CCCCCCCCCCC`: the “activity change, negative = inhibition” value was -3.8%.

Take `CCC(NC(=O)C1CC1)c1ccccc1` (stereo not given): the “activity change, negative = inhibition” value is 4%.

Regarding `O=C(NC1C2CC3CC(C2)CC1C3)c1cccc(Br)c1` (stereo not given), the “activity change, negative = inhibition” value is 2.83%.

In the case of `COc1cccc2cc(/C=C(/C#N)c3nc4ccccc4[nH]3)oc12`, the “activity change, negative = inhibition” value was 2.17%.

Consider `Cc1cc(C)c2c(c1)/C(=N/Nc1nc3ccccc3[nH]1)CCC2`, for which the “activity change, negative = inhibition” value is -5.03%.

For the molecule `CCN(C(=O)COc1ncnc2c(Cl)cc(Cl)cc12)c1ccccc1`, the “activity change, negative = inhibition” value was -0.784%.

Consider `CC(C)COC(=O)c1nn(Cc2ccccc2)c(=O)c2ccccc12`, for which the “activity change, negative = inhibition” value was 4.07%.

Regarding `CCCNc1c(NC(=O)C(C)C)c(=O)oc2ccccc12`, the “activity change, negative = inhibition” value is -1.43%.

For the molecule `CC(C)(C)C(=O)Nc1ccc(-c2csc(N)n2)cc1`, the “activity change, negative = inhibition” value is -10.9%.

As for `O=C(Nc1cccc(S(=O)(=O)N2CCCC2)c1)c1n[nH]c2ccccc12`, the “activity change, negative = inhibition” value is -0.902%.

For the molecule `CCC(Sc1nc2nccnc2c(=O)n1Cc1ccc(OC)cc1)C(=O)NCc1ccc(C)cc1` (stereo not given), the “activity change, negative = inhibition” value was 6.72%.

Regarding `CCN(CC)S(=O)(=O)c1cc(NC(=O)c2n[nH]c3ccccc23)ccc1C`, the “activity change, negative = inhibition” value is 8.71%.

On to `CCc1ccccc1N(C)C(=O)C1CCCN(c2ncnc3onc(-c4ccc(F)cc4)c23)C1` (stereo not given), for which the “activity change, negative = inhibition” value was -1.14%.

For `COC(=O)CNC(=O)/C(C)=C/c1ccccc1`, the “activity change, negative = inhibition” value is -1.2%.

For `O=C1C(O)=C(c2ccccc2)C(c2ccccc2)N1Cc1ccccn1` (stereo not given), the “activity change, negative = inhibition” value is -8.73%.

Turning to `COc1ccc(CNC(=S)NCC(C)N2CCCCC2C)cc1` (stereo not given), the “activity change, negative = inhibition” value is 1.69%.

For `Cc1ccc(C(=O)NC(C)C)c(Cl)c1`, the “activity change, negative = inhibition” value was -0.64%.

As for `Cc1cccc(NS(=O)(=O)c2ccc(C)c(C(=O)NCC(c3ccccc3)N(C)C)c2)c1` (stereo not given), the “activity change, negative = inhibition” value is 3.49%.

For `Cc1ccc2c(COC(=O)C3CCCO3)cc(=O)oc2c1C` (stereo not given), the “activity change, negative = inhibition” value is 0.708%.

On to `CC(C)CCNC(=O)COC(=O)c1cc(-c2ccco2)nc2ccccc12`, for which the “activity change, negative = inhibition” value is -2.97%.

Turning to `O=C(CCc1ncc(-c2ccc(F)cc2)o1)NCc1ccc(OC(F)F)cc1`, the “activity change, negative = inhibition” value is 7.08%.

As for `CCCCNc1nc2c(c(=O)[nH]c(=O)n2C)n1CC(O)COC(C)C` (stereo not given), the “activity change, negative = inhibition” value was -7.26%.

Take `COc1cc(C(=O)Nc2ncccc2C)cc(Cl)c1OC(C)C`: the “activity change, negative = inhibition” value was 8.76%.

Regarding `O=C(NC1CCCC1)C1CC=CCC1c1nc2ccccc2s1` (stereo not given), the “activity change, negative = inhibition” value was -7.21%.

Regarding `Cc1csc(SCCCOc2ccc(C#N)cc2)n1`, the “activity change, negative = inhibition” value is 3.62%.

`COCC(C)n1c(COc2ccccc2F)nnc1SCC(C)C` (stereo not given): the “activity change, negative = inhibition” value is 1.84%.

With `CCN1CCC(CNC(=O)c2cc(C)nc3cc(F)ccc23)CC1`, the “activity change, negative = inhibition” value is -2.03%.

As to `CCN(CC)C(=O)CNC(=O)c1cc2ccccc2c(OC)n1`, the “activity change, negative = inhibition” value was -7.51%.

Consider `Cc1ccc(-c2cnc3ccccc3n2)c(C)c1`, for which the “activity change, negative = inhibition” value was -11.7%.

As to `N#C/C(=C/c1ccccc1OC(F)F)c1nc2cc(C(F)(F)F)ccc2s1`, the “activity change, negative = inhibition” value was -13.5%.

Turning to `N#Cc1ccc(CCC(=O)NCc2ccc(F)cc2)cc1`, the “activity change, negative = inhibition” value is -6.18%.

For the molecule `CC(C)(C)c1nc2cc(NC(=O)c3ccc[nH]c3=O)ccc2o1`, the “activity change, negative = inhibition” value was -7.52%.

`C/C(=N\NC(=O)C1CC1c1ccccc1)c1ccc(C)c(C)c1` (stereo not given): the “activity change, negative = inhibition” value was 4.65%.

On to `CCCN1C=NS(=O)(=O)c2cc(C(=O)NC(C)(C)C)ccc21`, for which the “activity change, negative = inhibition” value is 9.86%.

Consider `CN(Cc1ccsc1)C(=O)CCc1cccs1`, for which the “activity change, negative = inhibition” value was 10.7%.

Turning to `CN(C)C1(c2nnnn2-c2cccc(C(F)(F)F)c2)CCCC1`, the “activity change, negative = inhibition” value is -4.85%.

Turning to `Cn1nc(C(=O)OCC(=O)N(Cc2ccccc2)C(C)(C)C)c2ccccc2c1=O`, the “activity change, negative = inhibition” value is -7.83%.

Regarding `N#Cc1ccc(CNc2cc(Cl)ccc2Cl)cc1`, the “activity change, negative = inhibition” value was 4.42%.

Turning to `O=C(Nc1cc(C(F)(F)F)ccc1Cl)c1c(F)cccc1F`, the “activity change, negative = inhibition” value was -10.2%.

Consider `O=C(O)C(Sc1ccc2ccccc2n1)c1ccccc1` (stereo not given), for which the “activity change, negative = inhibition” value was 6.61%.

As to `NCCOc1cccc(C(F)(F)F)c1`, the “activity change, negative = inhibition” value was 2.57%.

In the case of `Cc1cn2c(=O)cc(COC(=O)COc3ccccc3)nc2s1`, the “activity change, negative = inhibition” value was 3.76%.

With `CCCCNC(=O)CCc1c[nH]c2ccccc12`, the “activity change, negative = inhibition” value was -1.33%.

In the case of `O=C(OCC(=O)c1cccs1)c1cccc(O)c1`, the “activity change, negative = inhibition” value was 12.3%.

As for `CCc1ccc(Sc2cc(C(=O)NC3CCCC3)c3ccccc3n2)cc1`, the “activity change, negative = inhibition” value is 2.07%.

As to `Cc1ccccc1NC(=O)/C(C#N)=C/c1ccc(OC(=O)c2ccccc2)cc1`, the “activity change, negative = inhibition” value is -6.05%.

In the case of `CCN(Cc1cccs1)C(=O)CC1CC2CCC1C2` (stereo not given), the “activity change, negative = inhibition” value was 8.6%.

Regarding `CCNc1nc(-c2cccs2)nc2ccccc12`, the “activity change, negative = inhibition” value was 7.12%.

Regarding `O=C(c1ccn(COc2ccccc2)n1)N1CCN(Cc2ccc(Cl)cc2)CC1`, the “activity change, negative = inhibition” value is -10.4%.

Regarding `CCCCC(CC)CNc1ncnc2sccc12` (stereo not given), the “activity change, negative = inhibition” value was -2.93%.

With `N#Cc1cccc(C(=O)NC(c2ccccc2)c2cccs2)c1` (stereo not given), the “activity change, negative = inhibition” value was 4.19%.

On to `Cc1cccc(C(=O)Nc2ccc3nsnc3c2)c1`, for which the “activity change, negative = inhibition” value was -2.27%.

As for `O=S(=O)(Cc1nnnn1-c1ccccc1)c1ccccc1`, the “activity change, negative = inhibition” value is 5.04%.

Take `O=C(COc1cc(Cl)c(Cl)cc1Cl)Nc1ccc2oc(-c3ccncc3)nc2c1`: the “activity change, negative = inhibition” value is -4.4%.

`COc1ccccc1Cc1nc2ccccc2nc1SCC(=O)N1CCCc2ccccc21`: the Potency was 89.1 µM (active).

Turning to `CC(=O)Nc1ccc(NC(=O)Nc2ccccc2Cl)cc1`, the “activity change, negative = inhibition” value is -8.72%.

Consider `CC(C)CNC(=O)CSc1nnc(COc2ccccc2Cl)o1`, for which the “activity change, negative = inhibition” value was -6.81%.

With `COc1ccc(Cl)cc1COc1ccccc1C#N`, the “activity change, negative = inhibition” value was -8.12%.
